# Compound activity as filed in PubChem BioAssay.
# Tg IFNy HTS = T. gondii growth inhibition with IFN-gamma, primary screen, cell-based | hit rate 3.8% among 69,000 | AID 1259416, 2018 | Toxoplasma gondii growth in IFN-gamma-treated host cells; hits give low values | activity change, negative = inhibition, % (concentration not given with the values); in the data active = activity change below about -70%, passing the limit was not always enough;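 note: host cells are HeLa cells infected with Toxoplasma gondii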
# Starred values were filed as active, the others as inactive; ! = not confirmed by another sample. The full list was thinned out, with hits kept by preference.
SMILES,Tg IFNy HTS
O=C1CCCN1CC1CCN(C(=O)c2ccc(N3CCOCC3)nc2)CC1,102.2
COc1ccc(OC)c(-c2noc(-c3c(O)c4ccccc4n(C)c3=O)n2)c1,-38.9
CCc1ccccc1S(=O)(=O)N1CCc2nc(-c3cccc(OC)c3)sc2C1,-91.1*
CN1Cc2ccccc2CC2(CCN(c3ccccn3)CC2)C1=O,-10.6
Cc1cc(-c2ccccc2CO)ccc1NC(=O)c1cccnc1,-28.0
Cc1ccc(S(=O)(=O)N(C)c2cncc(C(=O)N3CCC(Cc4ccccc4)CC3)c2)cc1,-96.0*
O=C1c2cccc(O)c2C(=O)c2c(O)cc(CO)cc21,-62.4
O=C(NCc1nnc(-c2ccccc2)o1)c1cccc2c1OCC2,2.5
C[C@@H]1CN([C@@H](C)CO)C(=O)c2cc(NS(=O)(=O)c3ccc(Cl)cc3)ccc2O[C@@H](C)CCCCO[C@@H]1CN(C)Cc1ccncc1,-113.1*
COc1cc(NC(=O)Nc2ccc(OC(F)(F)F)cc2)cc(C(F)(F)F)c1,-95.9*
Fc1ccccc1Cn1c(C2CCOCC2)cc2cccnc21,-28.1
CCN(CC)C(=O)Cn1nc2c(C)cc3ccc(OC)cc3n2c1=O,-8.7
Cc1cccc(CN2C[C@@H]3CN(Cc4nccn4C)C[C@H]3C2=O)c1,4.5
OC1CCN(c2ccnc(-c3ccc4c(c3)OCCO4)n2)C1 (stereo not drawn),300.6
O=C(Nc1ccc2c(c1)CN(Cc1ccccc1)C2)c1cnc(N2CCOCC2)nc1,-95.5*
CNC(=O)c1cc(=O)n(CC(=O)Nc2ccc(C)c(F)c2)c2ccccc12,8.9
C=CC1CN2CCC1CC2[C@@H](O)c1ccnc2ccc(OC)cc12 (stereo partly drawn),-60.0
O=c1[nH]cc(F)c(=O)[nH]1,-96.3*!
O=C(OOC(=O)c1ccccc1)c1ccccc1,-43.9
COCC1c2nnn(C)c2CCN1C(=O)Cc1cccc(F)c1 (stereo not drawn),3.8
Cc1cccc(-c2ccc([C@H]3[C@@H](CO)N4CCCCN(S(=O)(=O)c5ccccc5F)C[C@H]34)cc2)c1,-79.9*
Cc1nc(-c2ccccc2)sc1CCNS(=O)(=O)c1ccc(Oc2ccccc2)cc1,-33.0
Cc1cc2cc(NC(=O)c3nc4ccccc4n(C)c3=O)cc(Cl)c2o1,28.1
C(/C=C/N1CCCC1)=C\c1cc(-c2ccccc2)c(-c2ccccc2)cn1,5.1
Cc1cc(-c2noc(C(C)(C)C)n2)no1,-0.5
SMILES,Tg IFNy HTS
CC(C)n1nc2c(cc1=O)CN(C(=O)c1ccc3c(c1)OCO3)CC2,-80.3*
COc1cccc(NC(=O)c2nc(Nc3ccc(C)cc3)c3ccccc3n2)c1,-88.1*
CCOC(=O)N1CCN2C(=O)c3ccccc3[C@H]2C1,40.9
CN1CCN(C(=O)c2ccc(C3CCCN3C(=O)CNS(C)(=O)=O)nc2)CC1 (stereo not drawn),-39.1
CC(=O)Nc1ccc(Nc2nc(-c3nnc(-c4cccc(Cl)c4)o3)nc3ccccc23)cc1,69.0
Cc1cccc(COC[C@@H]2CCC3C(CCN3S(C)(=O)=O)O2)n1 (stereo partly drawn),3.5
CN(C)CC(=O)N1CCCn2cnc(CNc3ncccn3)c2C1,13.5
OC1(c2ccc(F)cc2)Cc2ccccc2C2=NCCN21 (stereo not drawn),25.1
O=c1c(Cl)c(Oc2ccccc2)cnn1-c1ccccc1,71.6
COc1ccc(C(=O)N(Cc2ccc(Cl)cc2)C2(C(=O)NCc3ccccc3)CCN(C(C)=O)CC2)cc1,114.4
Cc1ccc(CNC(=O)Cn2ncc3c(N4CCN(c5ccccn5)CC4)ncnc32)cc1C,134.1
Cc1onc(-c2cccnc2)c1C(=O)NCc1ccc(-c2ncncc2C(=O)N(C)C)cc1,-49.4
COCCNC(=O)c1nc(Nc2ccc(C)cc2)c2ccccc2n1,-56.3
COCC1CN(Cc2cnn(C)c2)Cc2nccn2C1 (stereo not drawn),-17.0
Cc1ccc(-c2nnc(SCC(=O)c3ccc4c(c3)n(C)c(=O)n4C)n2C)cc1,-97.8*
COc1ccc(-c2nc(CNS(=O)(=O)c3ccc(C(C)C)cc3)c(C)o2)cc1,-74.7*
COc1cccc(-c2nc3cnccn3c2NCCC(=O)NC2CCN(C)CC2)c1,-17.8
CCOC(=O)Cn1nc2nnc(-c3ccc(F)cc3)c(-c3ccc(F)cc3)n2c1=O,-35.9
COC(=O)c1ccc(Cl)cc1NC(=O)c1c(-c2c(F)cccc2Cl)noc1C,-18.7
Cc1ccc(NC(=O)CC(=O)N2CCC3(CCCN(C)CC3)CC2)cc1,-69.1
N#CCCN(Cc1cccs1)S(=O)(=O)c1ccc2c(c1)CCO2,-90.6*
COc1cccc(-c2nc3c(s2)CN(S(=O)(=O)c2cc(C)c(C)cc2C)CC3)c1,-51.0
COc1ccc(-c2nc(CNS(=O)(=O)c3ccc(C)cc3C)c(C)o2)cc1,8.9
Cn1nnnc1SCC(=O)OC1CCCCC1,-13.4
Cc1cnn(Cc2nc(-c3ccc(NC(=O)c4cc(F)cc(F)c4)cc3)oc2C)c1,87.3
SMILES,Tg IFNy HTS
O=S(=O)(c1cccc2cccnc12)N1C=CC(C(F)(F)F)=NCC1,-1.4
CC(C)CCNC(=O)c1nc(Nc2ccccc2)c2ccccc2n1,-46.5
N#CCNC(=O)c1ccc(-c2ccnc(Nc3ccc(N4CCOCC4)cc3)n2)cc1,-80.4*
CCN1c2cc(C)ccc2-n2cccc2C12CCN(C(=O)NCC(=O)OC)CC2,67.1
Cc1nc(-c2ccc(-n3ccnc3-c3ccccc3Cn3cccn3)cc2)n[nH]1,-13.6
Cc1cnc2c(C(=O)N3CCn4nc(C(=O)NC5CC5)cc4C3)cnn2c1,2.9
C[C@H](CO)N1C[C@H](C)[C@H](CN(C)C(=O)c2ccncc2)OCCCC[C@H](C)Oc2ccc(NS(=O)(=O)c3cccs3)cc2C1=O,-46.6
CCCCCCCCCc1nc2c(=O)[nH]c3ccccc3c2o1,4.2
CN(Cc1cccnc1)C1CCC[C@@H]2CN(C(=O)C3CC3)C[C@@H]12 (stereo partly drawn),-2.3
CC(=O)N1CCc2c(nc(N(C)C)nc2N2CCN(CCCO)CC2)C1,1.8
FC(F)(F)c1ccc(-c2nnc3ccc(N4CCCCC4)nn23)cc1,-108.8*
CCc1ccc(S(=O)(=O)N2CCc3nc(CNC(=O)C4CCC4)n(C)c3C2)cc1,-46.5
Cc1ccc(CN2CCc3[nH]nc(C(=O)N(C)C)c3C2)o1,101.0
COc1ccc(NC(=O)CS(=O)CC(=O)Nc2ccc(N3CCOCC3)cc2)cc1 (stereo not drawn),-1.5
CC(C)c1cc(C(=O)Nc2ccc3c(c2)N(S(C)(=O)=O)CCC3)nn2cnnc12,-1.2
Cc1nc(-c2ccc(Cl)cc2)sc1-c1csc(-c2ccc(Cl)cc2)n1,-15.0
COCCN1C(=O)CCc2cc(NS(=O)(=O)c3ccc(C)c(F)c3)ccc21,-5.9
C[C@]12CCC(=O)C=C1[C@@H]1C[C@@H]1[C@H]1[C@@H]3[C@@H]4C[C@@H]4[C@@]4(CCC(=O)O4)[C@@]3(C)CC[C@@H]12,-85.0*
COCc1nc2cc(NC(=O)Cc3ccccc3)cc(C(=O)N(C)CC3CCCCO3)c2n1C (stereo not drawn),-2.8
CCc1ccc(Nc2nc(C(=O)NCc3ccc(OC)c(OC)c3)nc3ccccc23)cc1,-79.4*
Cc1nc2ccc(NS(=O)(=O)c3ccc4c(c3)n(C)c(=O)c(=O)n4C)cc2nc1C,-36.5
COc1ccccc1C1(O)CCCN(CC(O)c2ccc(C)cc2)C1 (stereo not drawn),-41.6
CNC(=O)C1CC2CN(C(=O)Nc3cccc(OC)c3)CC1O2 (stereo not drawn),-12.0
CNC(=O)c1cnc(-c2ccccc2)nc1CCNC(=O)Cc1c[nH]c2ccccc12,3.2
CCN1c2cc(C)ccc2-n2cccc2C12CCN(C(=O)c1cc(OC)c(OC)c(OC)c1)CC2,-10.0
CCN(CC)CCOC(=O)C(c1ccccc1)c1ccccc1,22.3
